According to PubChem BioAssay (NCI):
Compounds without any hit were thinned out: in the full panel of roughly 83,000, 20% have a hit.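 Cell lines were cultured in 96-well plates, exposed to a single compound concentration, and assessed for percent growth 48 hours later.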 The source made the active and inactive calls. Rule for the calls: active = growth percent below 10; inactive = the rest.

Experiments:
Assay in all cases: NCI-60 one-dose screen, 48 h (100 = growth as untreated, 0 = no growth, -100 = all killed)
T-47D breast = tested on: T-47D breast
BT-549 breast = tested on: BT-549 breast
MDA-MB-435 melanoma = tested on: MDA-MB-435 melanoma
SW-620 colon = tested on: SW-620 colon
MCF7 breast = tested on: MCF7 breast
HCT-116 colon = tested on: HCT-116 colon
HCC-2998 colon = tested on: HCC-2998 colon
KM12 colon = tested on: KM12 colon
MDA-MB-468 breast = tested on: MDA-MB-468 breast

Measured: growth

CC/C(=C(/c1ccc(O)cc1)c1ccc(OCCN(C)C(=O)COCCOCCNC(=O)Cc2ccc3c(c2)CN([C@@H]2CCC(=O)NC2=O)C3=O)cc1)c1ccccc1
active: T-47D breast; 10 µM 6.14% | BT-549 breast; 1 µM -20.3% | BT-549 breast; 10 µM -26% | MDA-MB-468 breast; 1 µM 1.33% | MDA-MB-468 breast; 10 µM -15.7%
inactive: T-47D breast; 1 µM 19.2% | MDA-MB-435 melanoma; 1 µM 107% | MDA-MB-435 melanoma; 10 µM 73.6% | SW-620 colon; 1 µM 84.2% | SW-620 colon; 10 µM 29.6% | MCF7 breast; 1 µM 36.1% | MCF7 breast; 10 µM 19.6% | HCT-116 colon; 1 µM 96.4% | HCT-116 colon; 10 µM 101% | HCC-2998 colon; 1 µM 97.3% | HCC-2998 colon; 10 µM 48.9% | KM12 colon; 1 µM 105% | KM12 colon; 10 µM 50.3%

CC/C(=C(\c1ccc(O)cc1)c1ccc(OCCNC)cc1)c1ccccc1
inactive: T-47D breast; 1 µM 59.6% | T-47D breast; 10 µM 44.8% | BT-549 breast; 1 µM 91.4% | BT-549 breast; 10 µM 74.4% | MDA-MB-435 melanoma; 1 µM 104% | MDA-MB-435 melanoma; 10 µM 74.5% | SW-620 colon; 1 µM 107% | SW-620 colon; 10 µM 89.9% | MCF7 breast; 1 µM 24.9% | MCF7 breast; 10 µM 25.8% | HCT-116 colon; 1 µM 93.2% | HCT-116 colon; 10 µM 62.4% | HCC-2998 colon; 1 µM 106% | HCC-2998 colon; 10 µM 56.7% | KM12 colon; 1 µM 101% | KM12 colon; 10 µM 65.9% | MDA-MB-468 breast; 1 µM 95.6% | MDA-MB-468 breast; 10 µM 72.4%

CN1C(=O)C(O)(CC(=O)c2cc3ccccc3oc2=O)c2ccccc21 (stereo unspecified)
inactive: T-47D breast; 10 µM unless noted 103% | BT-549 breast; 10 µM unless noted 105% | MDA-MB-435 melanoma; 10 µM unless noted 110% | SW-620 colon; 10 µM unless noted 101% | MCF7 breast; 10 µM unless noted 67.1% | HCT-116 colon; 10 µM unless noted 92.7% | HCC-2998 colon; 10 µM unless noted 109% | KM12 colon; 10 µM unless noted 96.9%

C=CC[n+]1cccc2c3ccccc3ccc21
inactive: T-47D breast; 10 µM unless noted 27% | MDA-MB-435 melanoma; 10 µM unless noted 61.3% | SW-620 colon; 10 µM unless noted 45.1% | MCF7 breast; 10 µM unless noted 25.2% | HCT-116 colon; 10 µM unless noted 48.6% | HCC-2998 colon; 10 µM unless noted 55.7% | KM12 colon; 10 µM unless noted 20.2%
active: BT-549 breast; 10 µM unless noted 9.92%

COc1cncc(-c2ccc3ncnc(N4CCc5ccc(Cl)cc54)c3c2)c1
inactive: T-47D breast; 10 µM unless noted 14.1% | MDA-MB-435 melanoma; 10 µM unless noted 53.6% | SW-620 colon; 10 µM unless noted 60.7% | HCC-2998 colon; 10 µM unless noted 16.9% | KM12 colon; 10 µM unless noted 21.5%
active: BT-549 breast; 10 µM unless noted -72.1% | MCF7 breast; 10 µM unless noted -1.93% | HCT-116 colon; 10 µM unless noted -58%

Cn1cc(-c2cc(N)n3nc(-c4c[nH]c5ccc(Cl)cc45)cc3n2)c2cc(Br)cnc21
active: T-47D breast; 10 µM unless noted -50% | BT-549 breast; 10 µM unless noted -16.1% | MDA-MB-435 melanoma; 10 µM unless noted -80.8% | SW-620 colon; 10 µM unless noted -79.1% | MCF7 breast; 10 µM unless noted -59.8% | HCT-116 colon; 10 µM unless noted -74.3% | HCC-2998 colon; 10 µM unless noted -99% | KM12 colon; 10 µM unless noted -68.8%

COc1ccc(NC(=O)NN2C(=O)c3ccccc3N(C)C2c2ccc(OC)cc2)cc1 (stereo unspecified)
inactive: T-47D breast; 10 µM unless noted 97.1% | BT-549 breast; 10 µM unless noted 29.9% | MDA-MB-435 melanoma; 10 µM unless noted 103% | SW-620 colon; 10 µM unless noted 100% | MCF7 breast; 10 µM unless noted 94.9% | HCT-116 colon; 10 µM unless noted 59.4% | HCC-2998 colon; 10 µM unless noted 113% | KM12 colon; 10 µM unless noted 101%

CCCCN1C(=O)/C(=C\C(=O)c2cc3ccccc3oc2=O)c2ccccc21
inactive: T-47D breast; 10 µM unless noted 23.6% | BT-549 breast; 10 µM unless noted 48% | MDA-MB-435 melanoma; 10 µM unless noted 84.2% | MCF7 breast; 10 µM unless noted 41% | HCT-116 colon; 10 µM unless noted 51.3% | HCC-2998 colon; 10 µM unless noted 93.9% | KM12 colon; 10 µM unless noted 85%
active: SW-620 colon; 10 µM unless noted -47.6%

Cn1cc(-c2cc(N)n3nc(-c4c[nH]c5ccccc45)cc3n2)c2cc(Br)ccc21
active: T-47D breast; 10 µM unless noted -82.7% | BT-549 breast; 10 µM unless noted -58% | MDA-MB-435 melanoma; 10 µM unless noted -79% | SW-620 colon; 10 µM unless noted -84.3% | MCF7 breast; 10 µM unless noted -73.9% | HCT-116 colon; 10 µM unless noted -77.7% | HCC-2998 colon; 10 µM unless noted -77% | KM12 colon; 10 µM unless noted -79.3%

Nc1cc2ccccc2c(=O)n1NC(=O)c1ccccc1
inactive: T-47D breast; 10 µM unless noted 77.7% | BT-549 breast; 10 µM unless noted 120% | MDA-MB-435 melanoma; 10 µM unless noted 99.8% | SW-620 colon; 10 µM unless noted 94.8% | MCF7 breast; 10 µM unless noted 53.8% | HCT-116 colon; 10 µM unless noted 96.5% | HCC-2998 colon; 10 µM unless noted 120% | KM12 colon; 10 µM unless noted 97.7%

CC/C(=C(\c1ccc(O)cc1)c1ccc(OCCN(C)C(=O)CCOCCNC(=O)c2ccc3c(c2)CN([C@@H]2CCC(=O)NC2=O)C3=O)cc1)c1ccccc1
active: BT-549 breast; 1 µM 9.93% | MDA-MB-468 breast; 10 µM 5.97%
inactive: T-47D breast; 1 µM 38.3% | T-47D breast; 10 µM 50.4% | BT-549 breast; 10 µM 39.3% | MDA-MB-435 melanoma; 1 µM 100% | MDA-MB-435 melanoma; 10 µM 95.4% | SW-620 colon; 1 µM 87% | SW-620 colon; 10 µM 83.6% | MCF7 breast; 1 µM 27.9% | MCF7 breast; 10 µM 24% | HCT-116 colon; 1 µM 92.7% | HCT-116 colon; 10 µM 94.8% | HCC-2998 colon; 1 µM 99% | HCC-2998 colon; 10 µM 103% | KM12 colon; 1 µM 102% | KM12 colon; 10 µM 103% | MDA-MB-468 breast; 1 µM 25.6%

COC(=O)c1c(C(=O)OC)c2c3ccccc3c3ccccc3n2c1C(=O)C(F)(F)F
inactive: T-47D breast; 10 µM unless noted 101% | BT-549 breast; 10 µM unless noted 106% | MDA-MB-435 melanoma; 10 µM unless noted 102% | SW-620 colon; 10 µM unless noted 97.1% | MCF7 breast; 10 µM unless noted 91.6% | HCT-116 colon; 10 µM unless noted 98.7% | HCC-2998 colon; 10 µM unless noted 122% | KM12 colon; 10 µM unless noted 106%
